{"source": "the supplement of paper PMC8975748", "note": "Where a name gives a salt, the structure may show the parent alone."}
{"tested_on": "Saccharomyces cerevisiae BY4741 SeMeCo community", "test": "z-score of subpopulation abundance vs DMSO median, subpopulation auxotrophic for LU; higher = larger share of this subpopulation than in DMSO controls", "conditions": "10 µM; 24 h; SM minimal medium; subpopulation (auxotrophy): LU", "protocol": "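Fluorescent four-plasmid SeMeCo (self-establishing metabolically cooperating S. cerevisiae BY4741 community; plasmids pH-mRuby2, pL-mWasabi, pU-eCFP, pM-TagRFP657) was grown 24 h in minimal SM medium with each Selleck FDA-approved drug at 10 µM in 384-well plates. Cells were fixed and imaged by high-content confocal microscopy. For each auxotrophic subpopulation (and the prototroph), a z-score gives the deviation from the DMSO vehicle-control population median.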"}
{"smiles": "Cn1c(=O)c2c(ncn2CC2OCCO2)n(C)c1=O", "note": "[Doxofylline]", "z-score of subpopulation abundance": 0.9}
{"smiles": "CO[C@H]1C[C@@H]2CC[C@@H](C)[C@@](O)(O2)C(=O)C(=O)N2CCCC[C@H]2C(=O)O[C@H]([C@H](C)C[C@@H]2CC[C@@H](OCCO)[C@H](OC)C2)CC(=O)[C@H](C)/C=C(\\C)[C@@H](O)[C@@H](OC)C(=O)[C@H](C)C[C@H](C)/C=C/C=C/C=C/1C", "note": "[Everolimus (RAD001)]", "z-score of subpopulation abundance": 2.59}
{"smiles": "O=C(O)c1cn(C2CC2)c2cc(N3CCNCC3)c(F)cc2c1=O", "note": "[Ciprofloxacin hydrochloride hydrate]", "z-score of subpopulation abundance": 0.43}
{"smiles": "CC[C@H]1OC(=O)[C@H](C)[C@@H](O[C@H]2C[C@@](C)(OC)[C@@H](O)[C@H](C)O2)[C@H](C)[C@@H](O[C@@H]2O[C@H](C)C[C@H](N(C)C)[C@H]2O)[C@](C)(O)C[C@@H](C)C(=O)[C@H](C)[C@@H](O)[C@]1(C)O", "note": "[Erythromycin]", "z-score of subpopulation abundance": 0.03}
{"smiles": "CCN1CC(CCN2CCOCC2)C(c2ccccc2)(c2ccccc2)C1=O", "note": "(stereo not given) [Doxapram HCl]", "z-score of subpopulation abundance": -1.17}
{"smiles": "NCCc1ccc(O)c(O)c1", "note": "[Dopamine HCl]", "z-score of subpopulation abundance": -0.45}
{"smiles": "COc1cc(O)c(C(=O)Nc2nc(C(=O)NCCN(C(C)C)C(C)C)cs2)cc1OC", "note": "[Acotiamide]", "z-score of subpopulation abundance": 0.41}
{"smiles": "CCOc1cc(N)c(Cl)cc1C(=O)NCC1CN(Cc2ccc(F)cc2)CCO1", "note": "(stereo not given) [Mosapride Citrate]", "z-score of subpopulation abundance": 0.9}
{"smiles": "N[C@@H](C(=O)N[C@@H]1C(=O)N2C(C(=O)O)=C(Cl)CS[C@H]12)c1ccccc1", "note": "[Cefaclor]", "z-score of subpopulation abundance": 0.23}
{"smiles": "CCCCCOc1ccccc1/C(=C\\SC)n1ccnc1", "note": "[Neticonazole Hydrochloride]", "z-score of subpopulation abundance": -2.84}
{"smiles": "O=C(O)c1ccccc1C(=O)Nc1ccc(S(=O)(=O)Nc2nccs2)cc1", "note": "[Phthalylsulfathiazole]", "z-score of subpopulation abundance": -0.05}
{"smiles": "CCc1nc(N)nc(N)c1-c1ccc(Cl)cc1", "note": "[Pyrimethamine]", "z-score of subpopulation abundance": -0.16}
{"smiles": "CO/N=C(\\C(=O)N[C@@H]1C(=O)N2C(C(=O)O)=C(COC(C)=O)CS[C@H]12)c1csc(N)n1", "note": "[Cefotaxime sodium]", "z-score of subpopulation abundance": 0.37}
{"smiles": "Cc1ccc(Nc2c(F)cccc2Cl)c(CC(=O)O)c1", "note": "[Lumiracoxib]", "z-score of subpopulation abundance": -1.15}
{"smiles": "C[C@@H]1CC(=O)NN=C1c1ccc(NN=C(C#N)C#N)cc1", "note": "[Levosimendan]", "z-score of subpopulation abundance": 0.42}
{"smiles": "COCCCOc1ccnc(C[S+]([O-])c2nc3ccccc3[nH]2)c1C", "note": "(stereo not given) [Rabeprazole]", "z-score of subpopulation abundance": 1.56}
{"smiles": "O=C1c2c(O)ccc(O)c2C(=O)c2c(NCCNCCO)ccc(NCCNCCO)c21", "note": "[Mitoxantrone 2HCl]", "z-score of subpopulation abundance": 3.06}
{"smiles": "CO/N=C(\\C(=O)N[C@@H]1C(=O)N2C(C(=O)O)=C(CSc3nc(=O)c(O)nn3C)CS[C@H]12)c1csc(N)n1", "note": "[Ceftriaxone Sodium Trihydrate]", "z-score of subpopulation abundance": 0.56}
{"smiles": "Nc1nc2[nH]cc(CCc3ccc(C(=O)N[C@@H](CCC(=O)O)C(=O)O)cc3)c2c(=O)[nH]1", "note": "[Pemetrexed]", "z-score of subpopulation abundance": 0.04}
{"smiles": "CN[C@H](CC(C)C)C(=O)N[C@H]1C(=O)N[C@@H](CC(N)=O)C(=O)N[C@H]2C(=O)N[C@H]3C(=O)N[C@H](C(=O)N[C@H](C(=O)O)c4cc(O)cc(O)c4-c4cc3ccc4O)[C@H](O)c3ccc(c(Cl)c3)Oc3cc2cc(c3O[C@@H]2O[C@H](CO)[C@@H](O)[C@H](O)[C@H]2O[C@H]2C[C@](C)(N)[C@H](O)[C@H](C)O2)Oc2ccc(cc2Cl)[C@H]1O", "note": "[Vancomycin HCl]", "z-score of subpopulation abundance": 0.18}
{"smiles": "CC(=O)[C@H]1CC[C@H]2[C@@H]3CCC4=CC(=O)CC[C@]4(C)[C@H]3CC[C@]12C", "note": "[Progesterone]", "z-score of subpopulation abundance": -1.24}
{"smiles": "C#C[C@]1(O)CC[C@H]2[C@@H]3CCc4cc(OC)ccc4[C@H]3CC[C@@]21C", "note": "[Mestranol]", "z-score of subpopulation abundance": -0.19}
{"smiles": "O=C(Cn1cnnn1)N[C@@H]1C(=O)N2C(C(=O)O)=C(CSc3nncs3)CS[C@H]12", "note": "[Ceftezole]", "z-score of subpopulation abundance": 0.9}
{"smiles": "C[C@H](NCc1ccc(OCc2cccc(F)c2)cc1)C(N)=O", "note": "[Safinamide Mesylate]", "z-score of subpopulation abundance": 0.54}
{"smiles": "CC[C@H]1OC(=O)C[C@@H](O)[C@H](C)[C@@H](O[C@@H]2O[C@H](C)[C@@H](O[C@H]3C[C@@](C)(O)[C@@H](O)[C@H](C)O3)[C@H](N(C)C)[C@H]2O)[C@@H](CC=O)C[C@@H](C)C(=O)/C=C/C(C)=C/[C@@H]1CO[C@@H]1O[C@H](C)[C@@H](O)[C@@H](OC)[C@H]1OC", "note": "[Tylosin]", "z-score of subpopulation abundance": 0.45}
{"smiles": "CC(=O)C1C(=O)C=C(C)OC1=O", "note": "(stereo not given) [Sodium dehydroacetate]", "z-score of subpopulation abundance": 2.06}
{"smiles": "CCCN(CCc1cccs1)[C@H]1CCc2c(O)cccc2C1", "note": "[Rotigotine]", "z-score of subpopulation abundance": -0.93}
{"smiles": "COC(=O)C1=C(C)NC(C)=C(C(=O)OC(C)C)C1c1cccc2nonc12", "note": "(stereo not given) [Isradipine]", "z-score of subpopulation abundance": 0.62}
{"smiles": "CCCC(=O)OCOC(=O)C1=C(C)NC(C)=C(C(=O)OC)C1c1cccc(Cl)c1Cl", "note": "(stereo not given) [Clevidipine Butyrate]", "z-score of subpopulation abundance": -5.98}
{"smiles": "CCN(CC)C(=O)N1CCN(C)CC1", "note": "[Diethylcarbamazine citrate]", "z-score of subpopulation abundance": 0.3}
{"smiles": "CC(=O)OCC[N+](C)(C)C", "note": "[Acetylcholine iodide]", "z-score of subpopulation abundance": -0.57}
{"smiles": "C#C[C@]1(O)CC[C@H]2[C@@H]3CCC4=CCCC[C@@H]4[C@H]3C(=C)C[C@@]21CC", "note": "[Desogestrel]", "z-score of subpopulation abundance": 0.22}
{"smiles": "CC(=O)OCC1=C(C(=O)O)N2C(=O)[C@@H](NC(=O)Cc3cccs3)[C@H]2SC1", "note": "[Cephalothin]", "z-score of subpopulation abundance": -0.87}
{"smiles": "CCCC1CC(C(=O)NC(C(C)Cl)C2OC(SC)C(O)C(O)C2O)N(C)C1", "note": "(stereo not given) [Clindamycin alcoholate]", "z-score of subpopulation abundance": -0.02}
{"smiles": "COc1ccc(Cl)cc1C(=O)NCCc1ccc(S(=O)(=O)NC(=O)NC2CCCCC2)cc1", "note": "[Glyburide (Glibenclamide)]", "z-score of subpopulation abundance": -0.07}
{"smiles": "CC1=C(C(=O)OCCN(Cc2ccccc2)c2ccccc2)C(c2cccc([N+](=O)[O-])c2)C(P2(=O)OCC(C)(C)CO2)=C(C)N1", "note": "(stereo not given) [Efonidipine]", "z-score of subpopulation abundance": 1.04}
{"smiles": "NC[C@@H]1O[C@H](O[C@H]2[C@@H](O)[C@H](O[C@@H]3[C@@H](O)[C@H](N)C[C@H](N)[C@H]3O[C@H]3O[C@H](CO)[C@@H](O)[C@H](O)[C@H]3N)O[C@@H]2CO)[C@H](N)[C@@H](O)[C@@H]1O", "note": "[Paromomycin Sulfate]", "z-score of subpopulation abundance": -0.04}
{"smiles": "OCCOc1ccc(/C(=C(/CCCl)c2ccccc2)c2ccccc2)cc1", "note": "[Ospemifene]", "z-score of subpopulation abundance": -1.59}
{"smiles": "CO/N=C(\\C(=O)N[C@@H]1C(=O)N2C(C(=O)O)=C(CSc3nc(C)c(CC(=O)O)s3)CS[C@H]12)c1csc(N)n1", "note": "[Cefodizime Sodium]", "z-score of subpopulation abundance": 0.22}
{"smiles": "Cc1ccsc1/C=C/C1=NCCCN1C", "note": "[Morantel tartrate]", "z-score of subpopulation abundance": 0.13}
